About 2,000 (4.3%) of roughly 47,000 compounds were called active. The sample as a whole holds a higher share of actives than the screen did. Unmarked numbers belong to inactive results. Cut-off read from the data, not from the text of the source: active = inhibition above about 30%; inactive = the rest.

By inhibition is commonly meant the relative decrease from the control value, in per cent.

Sequence of Ubiquitin carboxyl-terminal hydrolase 8 (Homo sapiens) (P40818 whole entry, looked up): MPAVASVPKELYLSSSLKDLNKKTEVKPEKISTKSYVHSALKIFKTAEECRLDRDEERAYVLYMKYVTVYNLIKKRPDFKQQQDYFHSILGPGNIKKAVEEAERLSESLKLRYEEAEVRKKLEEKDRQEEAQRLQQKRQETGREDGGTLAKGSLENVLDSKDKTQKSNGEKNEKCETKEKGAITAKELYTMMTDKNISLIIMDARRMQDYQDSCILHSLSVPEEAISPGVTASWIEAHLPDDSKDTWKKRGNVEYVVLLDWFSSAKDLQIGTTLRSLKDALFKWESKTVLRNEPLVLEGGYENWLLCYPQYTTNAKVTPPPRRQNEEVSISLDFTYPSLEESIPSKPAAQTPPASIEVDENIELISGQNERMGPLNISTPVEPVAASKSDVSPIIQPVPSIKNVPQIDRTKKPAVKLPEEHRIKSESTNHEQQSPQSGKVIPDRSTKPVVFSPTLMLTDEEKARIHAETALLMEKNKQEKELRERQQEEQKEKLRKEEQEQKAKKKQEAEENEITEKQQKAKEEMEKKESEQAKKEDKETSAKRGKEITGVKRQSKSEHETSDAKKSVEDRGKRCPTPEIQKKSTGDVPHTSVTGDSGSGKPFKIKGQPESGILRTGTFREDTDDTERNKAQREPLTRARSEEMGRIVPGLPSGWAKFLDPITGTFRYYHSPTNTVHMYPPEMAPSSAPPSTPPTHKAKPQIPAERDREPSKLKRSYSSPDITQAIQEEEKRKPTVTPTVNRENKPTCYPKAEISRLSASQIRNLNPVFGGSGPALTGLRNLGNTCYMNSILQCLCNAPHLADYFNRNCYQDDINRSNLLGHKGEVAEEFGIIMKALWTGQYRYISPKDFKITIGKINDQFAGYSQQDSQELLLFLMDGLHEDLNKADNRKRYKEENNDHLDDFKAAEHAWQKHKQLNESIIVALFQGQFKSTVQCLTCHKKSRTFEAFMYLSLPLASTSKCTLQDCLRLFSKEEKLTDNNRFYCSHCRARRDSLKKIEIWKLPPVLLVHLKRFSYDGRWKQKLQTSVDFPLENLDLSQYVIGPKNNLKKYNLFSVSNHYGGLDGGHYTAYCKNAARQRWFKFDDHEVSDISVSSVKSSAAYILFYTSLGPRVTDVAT

The assay has as its target Ubiquitin carboxyl-terminal hydrolase 8 (Homo sapiens) (UniProt P40818). The assay is described as follows: inhibitors of human USP8 deubiquitinase (AID 1645853). The note with it: purified USP8, Ub-rhodamine cleavage fluorescence, 30 min; at 20 µM; active compounds read high.
Turning to `Nc1nc(N2CCCC2)nc2c1CCN(Cc1ccc3ncccc3c1)C2`, the inhibition is -7.44%.
As for `Cc1ccc(Cc2nnc(C(=O)NC(C)c3ccccc3)o2)cc1` (stereo not drawn), the figure is 0.117%; as for `CCOc1ccccc1NC(=O)Cc1cccs1`, 31.3% (active); as for `CS(=O)(=O)N(Cc1ccccc1F)c1ccc(Oc2ccc(N(Cc3ccccc3F)S(C)(=O)=O)cc2)cc1`, 0.186%.
As for `CCc1ccc(NC(=O)CSc2nc(-c3ccccc3F)nc3cc(=O)[nH]n23)cc1`, the figure is -16%.
Turning to `Cc1nc(C2CCCN2C(=O)c2ccc(OCC3CC3)nc2)no1` (stereo not drawn), the inhibition was 5.37%.
Consider `Cc1c(-c2nn3c(-c4ccco4)nnc3s2)cccc1[N+](=O)[O-]`, for which the inhibition is 89.2% (active).
With `O=C(O)c1cc(-c2cccc3ccccc23)n[nH]1` the figure was -80.6%; with `Cc1noc(C2(NC(=O)Cc3ccccc3C)CCCCC2)n1`, -1.15%.
With `O=C(COc1cccc2ccc(N3CCC(Cc4ccccc4)CC3)nc12)Nc1cccc(F)c1` the figure was 84.1% (active); with `CC(C)c1nnc(NC(=O)C2CC(=O)N(CCc3ccc(F)cc3)C2)s1` (stereo not drawn), -27.4%.
With `CSc1ncnc2c1sc1nc(-c3ccccc3)c3c(c12)CC(C)(C)OC3` the figure was 2.79%; with `CCc1ccccc1NS(=O)(=O)c1c(C)[nH]c(C)c1C(=O)N1CCCC1`, 2.16%.
With `O=C(C1COc2ccccc2O1)N1CCN(c2nc(C(F)(F)F)nc3ccccc23)CC1` (stereo not drawn), the inhibition was 11.8%.
For the molecule `CCN1C(=O)c2ccccc2C(=O)[C@@]2(C)CN(C(=O)c3ccccc3)C[C@@H]12`, the inhibition is 15.6%.
Regarding `COc1cccc(CNS(=O)(=O)c2cc(-c3cc(C)no3)ccc2OC)c1`, the inhibition is -16.2%.
With `Cc1ccc(CNC(=O)CCCn2c(=O)c3sccc3n(CC(=O)OCc3ccccc3)c2=O)cc1` the figure was 63.4% (active); with `CCOC(=O)C1CCN(S(=O)(=O)c2cc3[nH]c4c(c3cc2CC)C(=O)CCC4)CC1`, -25.1%.
On to `c1coc(CNc2nc(Nc3cccc4ccccc34)nc3ccccc23)c1`, for which the inhibition is 35.8% (active).
As for `O=C(c1ccc(Cl)cc1)N1CCSc2cc(Cl)ccc21`, the inhibition was 12%.
As for `CC(=O)Nc1ccc(S(=O)(=O)NCc2cn3ccccc3n2)cc1`, the figure is -7.51%.
With `COc1ccc(NC(=O)c2cc(S(=O)(=O)N3CCCCCC3)cn2C)cc1` the figure was 0.0121%; with `O=C(O)c1c2c(nc3ccccc13)/C(=C/c1ccc(F)cc1)CCC2`, 35.2% (active).
With `CCC(Oc1ccccc1)C(=O)NCc1ccc2c(c1)OCO2` (stereo not drawn) the figure was -79.7%; with `O=c1c(S(=O)(=O)c2cc(F)cc(F)c2)c[nH]c2ccc(F)cc12`, 4.59%; with `O=C(NCc1ccc2c(c1)OCO2)C1CCCN(c2nc3ccc(Cl)cc3[nH]2)C1` (stereo not drawn), 7.49%.
Consider `CCOC(=O)c1cc2c(ccn2C)n1CC(=O)Nc1ccc2c(c1)OCCO2`, for which the inhibition was 32.8% (active).
As for `CC(C)(C)n1nc(C2CC2)c(Br)c1NC(=O)c1ccccc1F`, the figure is 20.5%.
As to `CN1[C@@H](CCC(=O)N2CCc3ccccc32)CNC(=O)[C@@H]2[C@H]1CCN2Cc1ncc[nH]1`, the inhibition is -8.85%.
In the case of `Cc1nc2cc(-c3noc(-c4sc(C)nc4C)n3)ccc2o1`, the inhibition was 7.81%.
In the case of `Cc1cc(C(F)(F)F)nn1CC(=O)O`, the inhibition was -0.231%.
With `Cc1ccc(NCc2cc3c(C)nn(-c4ccccc4)c3[nH]c2=O)cc1C` the figure was 76.5% (active); with `CC(=O)c1ccc(NC(=O)c2cccc(-c3nc(-c4ccccc4)no3)c2)cc1`, 8.62%; with `COCCn1c(=O)[nH]c2cc(C(=O)NCCNc3ccc([N+](=O)[O-])cc3C#N)ccc2c1=O`, 55.6% (active).
With `Cc1cccc(NC(=O)c2csc(-c3cn(C)c4ncccc34)n2)c1`, the inhibition was 6.69%.
With `CCc1nnc2ccc(S(=O)(=O)N(CC)c3ccccc3)cn12`, the inhibition is -281%.
As to `Cc1nc(-c2cccc(NC(=O)C3CCN(c4ccccc4)C3=O)c2)no1` (stereo not drawn), the inhibition was 27.7%.
In the case of `CNC1C(OC2C(OC3C(O)C(O)C(OC(N)=O)C(O)C3N=C(N)N)OC(C)C2(O)CO)OC(CO)C(O)C1O` (stereo not drawn), the inhibition is 0.384%.
With `O=S1(=O)c2ccccc2C(Oc2ccccc2)CN1CCO` (stereo not drawn) the figure was -13.4%; with `CC(C)(C)c1ccc(Cn2nnc3c(=O)[nH]c(C4CCN(S(=O)(=O)c5ccc6c(c5)OCCO6)CC4)nc32)cc1`, 7.01%.
`COc1cccc(-c2cc3c(=O)n(Cc4nc(-c5ccccc5C)no4)ccn3n2)c1`: the inhibition is 0.201%.
With `COc1cccc(C2c3[nH]c4ccccc4c3C[C@@H]3C(=O)N(Cc4ccc5c(c4)OCO5)CC(=O)N23)c1` (stereo partly drawn) the figure was 13.4%; with `O=C(c1ccc(N2CCCC2)nn1)N1CCN(c2ccccn2)CC1`, -50.6%.
In the case of `Cc1ccc(CC(=O)Nc2nnc(C3CC(=O)N(c4ccc(C)c(C)c4)C3)s2)cc1` (stereo not drawn), the inhibition is 35.8% (active).
Regarding `CC(=O)NC(Cc1cccc(C)c1)C(=O)NC1CCN(C(=O)c2cccc(C)c2)CC1` (stereo not drawn), the inhibition is -1.31%.
Consider `CC1CN(C(=O)c2ccc(-n3cccn3)c(C#Cc3ccccn3)c2)CC(C)O1` (stereo not drawn), for which the inhibition was -93.1%.
As for `O=C(NC(c1ccccc1)C1CC1)c1ccc2c(c1)S(=O)(=O)Nc1ncnn1-2` (stereo not drawn), the figure is -8.33%; as for `CCc1ccccc1NC(=O)CSc1nnc(-c2ccncc2)o1`, 54.3% (active); as for `O=C(Cn1cncn1)N1CCN(C(c2ccccc2)c2ccccc2)CC1`, -4.21%.
As for `COc1cc(C(=O)Nc2ccc(-c3nc4cnccc4o3)cc2)cc(OC)c1OC`, the figure is -3.3%.
With `Cc1nc(-n2[nH]c(C)c(CC(=O)N3CCOCC3)c2=O)sc1C` the figure was 8.41%.
Consider `O=C(Nc1ccc2oc(-c3ccccc3)nc2c1)c1cccc(-n2cnnc2)n1`, for which the inhibition was 3.67%.
`CN1CCN(c2ncc(NC(=O)c3ccccn3)cn2)CC1`: the inhibition was -1.52%.
As for `Cc1ccc(Nc2nc(NCC(=O)Nc3cc(C)ccc3C)nc(Nc3ccc(C)cc3)n2)cc1`, the figure is 38% (active); as for `COC(=O)c1ccc(C2Oc3ccccc3CN2c2ccccc2Cl)cc1` (stereo not drawn), 22%.
Take `Cc1ccc(Cn2cc(-c3noc(-c4ccc[nH]4)n3)nn2)cc1`: the inhibition was 35.7% (active).
For the molecule `O=C(O)c1ccc2c(=O)n3c(nc2c1)/C(=C/c1cccc(C(F)(F)F)c1)CC3`, the inhibition is 14.9%.
As to `O=C(c1cnn(-c2ccc(Cl)cc2)n1)c1cccs1`, the inhibition was 2.7%.
As for `Cc1oc(CNC(=O)Cc2ccc(Cl)cc2)nc1C(=O)N1CCC(C)CC1`, the inhibition is 0.0949%.
As for `Cc1nnn(C23CC4CC(CC(C(=O)NC5CCCC5)(C4)C2)C3)n1`, the figure is 30.1% (active); as for `Cc1ccc(C(=O)N2C[C@@H]3CCN(c4ncccn4)C[C@@H]3C2)cc1`, -16.6%.
With `N=C(N)C1CN(Cc2ccccc2)C(=O)NC1=O` (stereo not drawn), the inhibition is -100%.
With `CN(C)[C@@H]1CN(S(=O)(=O)N2CCOCC2)C[C@H]1O` the figure was 11.8%.
As for `COc1ccc(-c2noc(-c3ccc(N(C)Cc4ccco4)nn3)n2)cc1`, the figure is 35.7% (active); as for `Cc1nc(C2CCN(C(=O)Cc3ccc(F)cc3)CC2)ncc1C(N)=O`, 0.65%; as for `COc1ccccc1CNCc1c(C(=O)O)c(C)n(-c2ccccc2)c1C`, 27.6%.
Regarding `Cn1nnnc1-c1cc(Cl)cc(Cl)c1`, the inhibition is -13.4%.
As for `CCOC(=O)c1cc2c(ccn2C)n1CC(=O)N1CCc2ccccc2C1`, the figure is -42.9%.
Regarding `CC(C)C(=O)N1CCN2[C@H](C[C@@H](C(=O)N(C)C)[C@]23C(=O)Nc2ccccc23)C1`, the inhibition is 18.9%.
As to `COc1ccc(NC(=O)Cc2noc(-c3cccc(OC)c3)n2)cc1`, the inhibition was 50.5% (active).
With `COc1ccccc1C(=O)Nc1cccc(Oc2ccccc2)c1` the figure was 11.4%.
As for `CCS(=O)(=O)Nc1cc(S(=O)(=O)Nc2cc(Cl)ccc2Cl)ccc1N1CCOCC1`, the figure is 2.1%.
With `Cn1cccc1/C(C#N)=C\c1ccc2c(c1)OCO2` the figure was 76.2% (active); with `C[C@H](NC(=O)c1ccc2c(c1)OCO2)c1nc2cc(-c3ccc(F)cc3)ncn2n1`, 18%.
On to `O=C(NCCc1ccccc1)c1ccc2c(=O)nc3c(-c4ccccc4F)n[nH]n3c2c1`, for which the inhibition was 2.58%.
Consider `O=C(c1cnccn1)N1CC(C(=O)N2CCCC2)C1`, for which the inhibition is 0.517%.
For the molecule `CCC(Cc1ccccc1)NS(=O)(=O)c1ccc2c(c1)NC(=O)CS2` (stereo not drawn), the inhibition was 3.6%.
Turning to `COc1cccc(CCC(=O)N2CCN(c3cc(C)n4cnnc4n3)CC2)c1`, the inhibition was -8.31%.
Turning to `Cc1ccc(N2CCCS2(=O)=O)cc1NC(=O)Cc1ccc(Cl)cc1`, the inhibition is 15.3%.
With `O=C1NC2(COC3(CCN(Cc4cccnc4)CC3)C2)Nc2ccc(Cl)cc21` (stereo not drawn) the figure was -202%; with `O=C1NCCCCC1NS(=O)(=O)c1ccc2c(c1)OCCCO2` (stereo not drawn), -2.35%; with `Clc1cc2nc(N3CCN(c4ccccn4)CC3)c3nncn3c2cc1Cl`, 75.6% (active).
As for `CC(C)Cc1cc(-c2nn3c(-c4ccccc4Cl)nnc3s2)n[nH]1`, the figure is -0.275%; as for `Cc1nn(-c2ccccc2)c(C)c1S(=O)(=O)N1CCN(c2ccccn2)CC1`, -28.5%.
In the case of `O=C(Nc1ccccc1)N1CCN(c2ncccc2-c2nnc(C3CC3)o2)CC1`, the inhibition is -5.37%.
With `Cc1cc(Cl)ccc1OCCCC(=O)NCc1ccccn1`, the inhibition is -25%.
For `Cc1cc(C)c2ccc(NC(=O)c3ccco3)nc2n1`, the inhibition is -8.62%.
Consider `COc1ccc(NC(=O)CSc2ncccc2C(=O)N2CCC(Cc3ccccc3)CC2)cc1OC`, for which the inhibition is -0.608%.

The values above are taken from PubChem BioAssay AID1645853 (Buhrlage Lab, Dana-Farber Cancer Institute and Novartis …, 2021).
